A selection: hits, their analogues and other compounds. The true share with any hit is near 3.6%.
AmpC inh no detg = blocks E. coli AmpC beta-lactamase in detergent-free assay. AID 485341. 330,000 compounds, 0.52% hits. AmpC nitrocefin hydrolysis, absorbance 480 nm, 0.0001% Triton. Potency, µM (top dose mostly 57.1 µM), actives largely listed as inhibitors; note: nearly all actives have a fitted effect of over 20% in size
Target sequence (P00811 whole entry, looked up): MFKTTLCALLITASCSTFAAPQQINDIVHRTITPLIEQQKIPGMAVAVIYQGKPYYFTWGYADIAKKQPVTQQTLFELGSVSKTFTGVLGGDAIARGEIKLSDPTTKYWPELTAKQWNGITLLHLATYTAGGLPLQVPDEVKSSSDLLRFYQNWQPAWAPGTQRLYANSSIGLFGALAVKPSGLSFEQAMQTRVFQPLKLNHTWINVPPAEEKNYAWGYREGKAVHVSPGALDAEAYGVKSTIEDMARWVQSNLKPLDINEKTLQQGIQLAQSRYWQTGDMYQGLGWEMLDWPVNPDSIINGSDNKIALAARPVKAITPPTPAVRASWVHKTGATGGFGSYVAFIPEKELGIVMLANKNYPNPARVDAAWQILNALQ
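20 mM phosphate pH 7.0 + 0.01% (detergent screen) or 0.0001% Triton X-100; 5.3 nM AmpC reagent; cpd preinc 15 min RT; nitrocefin (800 uM stock) to start; A480 q20 s × 4 min; Activity was normalised to no-enzyme and no-compound control wells.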
FBPA Giardia inh = inhibitors of Giardia lamblia fructose-1,6-bisphosphate aldolase. A8B2U2. purified Giardia FBPA. Potency, µM (series often up to 59.6 µM), actives largely listed as inhibitors. 290,000 compounds, 0.71% hits; note: nearly all actives have a fitted effect of over 55% in size
Target sequence (A8B2U2 whole entry, looked up): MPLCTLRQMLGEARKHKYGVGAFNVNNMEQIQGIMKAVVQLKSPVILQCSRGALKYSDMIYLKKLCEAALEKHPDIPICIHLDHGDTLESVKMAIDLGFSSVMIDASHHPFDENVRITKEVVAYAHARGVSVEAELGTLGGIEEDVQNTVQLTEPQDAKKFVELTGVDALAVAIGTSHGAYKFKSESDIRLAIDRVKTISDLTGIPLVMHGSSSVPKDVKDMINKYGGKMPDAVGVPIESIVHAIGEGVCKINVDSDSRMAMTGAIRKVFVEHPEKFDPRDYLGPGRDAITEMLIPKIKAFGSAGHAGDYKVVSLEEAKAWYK
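40 nM FBPA preincubated 10 min at RT with compound (up to 57.5 uM final), then substrate plus GAPDH/TPI/NAD/arsenate coupling and diaphorase/resazurin added. Fluorescence read after 20 min at RT, 525/598 nm.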
AmpC inh detg = blocks E. coli AmpC beta-lactamase in detergent assay. P00811. AmpC hydrolysis of nitrocefin, absorbance 480 nm, 0.01% Triton. Potency, µM (titrated, usually from 114 µM), usual class: inhibitors. 370,000 compounds, 0.041% hits; note: nearly all actives have a fitted effect of over 25% in size
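20 mM phosphate pH 7.0 + 0.01% (detergent screen) or 0.0001% Triton X-100; 5.3 nM AmpC reagent; cpd preinc 15 min RT; nitrocefin (800 uM stock) to start; A480 q20 s × 4 min; Activity was normalised to no-enzyme and no-compound control wells.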
Sm TGR block = blocks Schistosoma mansoni thioredoxin glutathione reductase; Q962Y6; purified TGR, DTNB reduction, TNB absorbance 405 nm; Potency, µM (series often up to 114 µM), most hits filed as inhibitors; 360,000 compounds, 3% hits; AID 485364; note: nearly all actives have a fitted effect of over 60% in size
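TGR 20 nM + NADPH 100 uM (dispensed conc.), cpd preinc 15 min RT; start with NADPH (500 uM addition) then DTNB (15 mM addition). Kinetic TNB absorbance, 405 nm filter. Four-parameter Hill fit across titration.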
Hits are given with their value. Calls come from the whole dose curve; as a rule, active = well fitted curve in the direction sought with a large enough effect; inconclusive = small, poorly fitted or top-dose-only effect, or another doubt; inactive = no such curve, though single readings can be large; an effect the other way counts as inactive or inconclusive.

Cc1cc(C)c2ccc(C)[n+]([O-])c2c1O was read as AmpC inh no detg inactive, FBPA Giardia inh inactive, AmpC inh detg inactive and Sm TGR block 13µM.
For CC(C)Nc1nnc(SCC(=O)Nc2ccc3c(c2)C(=O)c2ccccc2C3=O)s1 the results were AmpC inh no detg 10µM, FBPA Giardia inh inactive, AmpC inh detg inactive and Sm TGR block inactive.
For O=C(Nc1ccc(Br)c(Cl)c1)C1CC1 the results were AmpC inh no detg 2.2µM, FBPA Giardia inh inactive, AmpC inh detg inactive and Sm TGR block inactive.
Screening CCN1CCN(C(c2ccccc2Cl)c2c(O)cc(C)n(Cc3ccco3)c2=O)CC1 (configuration not stated) returned AmpC inh detg inactive and Sm TGR block 4µM.
For Cc1ccc(/C=c2\s/c(=C(/C#N)C(=O)N3CCCC3)n(Cc3ccco3)c2=O)s1 the results were AmpC inh no detg inactive, FBPA Giardia inh inactive, AmpC inh detg inactive and Sm TGR block 5µM.
`Fc1ccccc1/C=C1\CCCC2=C1Nc1nnnn1C2c1ccccc1F` (configuration not stated) gave AmpC inh no detg inactive, FBPA Giardia inh inactive, AmpC inh detg inactive and Sm TGR block 6.31µM.
Screening COc1cccc(N2C(=O)CC(N3CCC(c4nc5ccccc5[nH]4)CC3)C2=O)c1 (configuration not stated) returned AmpC inh no detg inactive, FBPA Giardia inh inactive, AmpC inh detg inactive and Sm TGR block inactive.
`N#Cc1ccc(CN2CCN(C(=O)CNS(=O)(=O)c3ccc4c(c3)OCCCO4)CC2)cc1` gave AmpC inh no detg inactive, AmpC inh detg inactive and Sm TGR block inactive.
`CC1CCCCC1NC(=O)COC(=O)/C=C/c1ccco1` (configuration not stated) gave AmpC inh no detg inactive, AmpC inh detg inactive and Sm TGR block 40µM.
For CSc1oc(-c2ccco2)nc1S(=O)(=O)c1ccc(Br)cc1 the results were AmpC inh no detg inactive, FBPA Giardia inh inactive, AmpC inh detg inconclusive and Sm TGR block 50.1µM.
For COc1ccc(Cl)cc1NC(=O)C(C)OC(=O)c1ccc(NS(=O)(=O)c2ccc3[nH]c(=O)[nH]c3c2)cc1 (configuration not stated) the results were AmpC inh no detg 3.5µM, FBPA Giardia inh inactive, AmpC inh detg inactive and Sm TGR block inactive.
Screening COC(=O)N1CCC2(CC1)CN(c1ccccn1)C2 returned FBPA Giardia inh inactive.
O=C(Nc1ccc(O)cc1)c1cc2ccccc2c(=O)s1 was read as AmpC inh no detg inactive, FBPA Giardia inh inactive, AmpC inh detg inactive and Sm TGR block inactive.
Screening CCOC(=O)c1cccc(NC(=O)c2ccc(-n3cnnn3)cc2)c1 returned AmpC inh no detg inactive.
CC1CCN(C(=O)CN(Cc2ccc(F)cc2)S(C)(=O)=O)CC1 was read as AmpC inh no detg inactive, FBPA Giardia inh inactive, AmpC inh detg inactive and Sm TGR block inactive.
For CCCCc1nn2c(=O)cc(COC(=O)c3ccc(NC(=O)CCc4ccccc4)cc3)nc2s1 the results were AmpC inh detg inactive and Sm TGR block inactive.
`O=C1NC(=O)N(Cc2ccccc2)C(=O)/C1=C/C=C/c1ccco1` gave AmpC inh no detg inconclusive, FBPA Giardia inh inactive, AmpC inh detg inactive and Sm TGR block 6.3µM.
`COC(CNC(=O)c1ccc2c3c(onc13)-c1ccccc1C2=O)OC` gave AmpC inh no detg inactive, FBPA Giardia inh inconclusive, AmpC inh detg inactive and Sm TGR block 12.6µM.
`O=C(N/N=C/c1c[nH]c2ccccc12)c1ccc(Br)cc1` gave AmpC inh no detg 20µM, FBPA Giardia inh inactive, AmpC inh detg inactive and Sm TGR block inactive.
`O=[N+]([O-])c1cc(C=Nc2cccc3c(O)cccc23)ccc1Cl` gave AmpC inh no detg inactive, FBPA Giardia inh inactive, AmpC inh detg inactive and Sm TGR block 39.8µM.
CCC1CCCCN1C(=O)COc1ccccc1NC(C)=O (configuration not stated) was read as AmpC inh no detg inactive, FBPA Giardia inh inactive, AmpC inh detg inactive and Sm TGR block 50µM.
Screening O=C(CN1C(=O)C2C3C=CC(C4CC34)C2C1=O)Nc1cnc2ccccc2c1 (configuration not stated) returned AmpC inh no detg inactive, FBPA Giardia inh inactive and AmpC inh detg inconclusive.
Cc1ccc(S(=O)(=O)Nn2c(O)c(C=C3N=c4ccccc4=N3)sc2=S)cc1 was read as AmpC inh no detg inconclusive, FBPA Giardia inh inactive, AmpC inh detg inactive and Sm TGR block 13µM.
For Cn1nc(C(F)(F)F)c(-c2ccc(Br)cc2)c1NC(=O)c1nccnc1C(=O)O the results were AmpC inh no detg inactive, FBPA Giardia inh inactive, AmpC inh detg inactive and Sm TGR block inactive.
Screening COc1ccccc1N1C(=O)CC(N2CCN(c3ccc([N+](=O)[O-])cc3)CC2)C1=O (configuration not stated) returned AmpC inh no detg inactive, FBPA Giardia inh inactive, AmpC inh detg inactive and Sm TGR block 40µM.
Screening CC(C)CCn1c(SCC(=O)Nc2ccccc2C(F)(F)F)nc2nccnc2c1=O returned AmpC inh no detg inactive, AmpC inh detg inactive and Sm TGR block 22µM.
COCCNC(=O)C(=O)NNC(=O)CCc1ccccc1 was read as AmpC inh no detg inactive, FBPA Giardia inh inactive, AmpC inh detg inactive and Sm TGR block inactive.
`Cc1nc(SCC(=O)NCc2ccco2)c2c(=O)n(C)c(=O)n(CC(C)C)c2n1` gave AmpC inh no detg inactive, FBPA Giardia inh inactive, AmpC inh detg inactive and Sm TGR block inactive.
`CCOC(=O)c1nc(C)sc1-c1ccnn1S(=O)(=O)c1ccc(C)cc1` gave AmpC inh no detg inactive, FBPA Giardia inh inactive, AmpC inh detg inactive and Sm TGR block inactive.
N#Cc1ccc(CN2CC[C@@]3(CCCN(C(=O)c4cccc(F)c4)C3)C2)cc1 was read as FBPA Giardia inh inactive.
For O=C(NCc1ccc(/C=c2\sc3n(c2=O)CCN=3)o1)C(=O)Nc1ccccc1 the results were AmpC inh no detg inactive, FBPA Giardia inh inconclusive, AmpC inh detg inactive and Sm TGR block 35µM.
COc1ccc(N(Cc2ccccc2)C(=O)c2nc(SC)ncc2Cl)cc1 was read as AmpC inh detg inactive and Sm TGR block inactive.
Screening CC(C)(CO)CNC(=O)CC1C(=O)NCCN1CC(c1ccccc1)c1ccccc1 (configuration not stated) returned AmpC inh no detg inactive, FBPA Giardia inh inactive, AmpC inh detg inconclusive and Sm TGR block inconclusive.
For COc1ccc(N2C(=O)C3C(C2=O)C(C(=O)c2ccc(Cl)cc2)N2CCCC32)cc1 (configuration not stated) the results were AmpC inh no detg inactive, FBPA Giardia inh inactive, AmpC inh detg inactive and Sm TGR block 25µM.
For O=C1NN(c2cccc(Br)c2)C(=O)/C1=C\c1ccccc1 the results were AmpC inh no detg inactive, FBPA Giardia inh inactive, AmpC inh detg inactive and Sm TGR block 50µM.
COc1ccc(N2C(=O)/C(=C/c3cccs3)C(=O)NC2=S)cc1 was read as AmpC inh no detg inactive, FBPA Giardia inh inactive, AmpC inh detg inactive and Sm TGR block 35µM.
`CCc1ccccc1OCC(=O)Nc1ccc(N2CCCC2)cc1C` gave AmpC inh no detg inactive, AmpC inh detg inactive and Sm TGR block 15.8µM.
For COc1ccc(CC(=O)OCCc2cc3cc(OC)c(OC)cc3c(=O)o2)cc1 the results were AmpC inh no detg inactive, AmpC inh detg inactive and Sm TGR block 7.08µM.
For CC(=O)c1cccc(NC(=O)CCc2nc3sc4c(c3c(=O)[nH]2)CCCC4)c1 the results were AmpC inh no detg inactive, AmpC inh detg inconclusive and Sm TGR block inactive.
For COc1ccc2c(=O)c3c(=O)n(Cc4ccco4)c(-c4ccc(C)cc4)nc3oc2c1 the results were AmpC inh no detg inactive, FBPA Giardia inh inactive, AmpC inh detg inactive and Sm TGR block 32µM.
`CCOc1ccc(N2C(=O)CC(N3CCN(c4ccccc4OC)CC3)C2=O)cc1` (configuration not stated) gave AmpC inh no detg inactive, FBPA Giardia inh inactive, AmpC inh detg inactive and Sm TGR block 40µM.
Cc1ccc(S(=O)(=O)/N=C2/C=C(C3C(=O)CC(C)(C)CC3=O)C(=O)c3ccccc32)cc1 was read as AmpC inh no detg inactive, FBPA Giardia inh inconclusive, AmpC inh detg inactive and Sm TGR block 14.1µM.

Bioassay records deposited in PubChem BioAssay by National Center for Advancing Translational Sciences (NCATS).
